Shown are actives, neighbours in structure and some others; about 21% of the full set was active somewhere.
Cycloheximide cs: Cycloheximide Counterscreen for Small Molecule Inhibitors of Shiga Toxin; max response, %; 300,000 tested, 12% active; cell reporter, cycloheximide protein synthesis inhibition counterscreen; in the data active means max response mostly above about 13%, no sharp cut-off; inactive means mostly below about 14%; further: read at 38.3 µM for the half of the compounds with a filed dose
NS1 function inh: qHTS Assay for Inhibitors of Influenza NS1 Protein Function; Potency, µM (highest dose often 46.1 µM); 270,000 tested, 0.4% active; AID 2326, 2010; calls by dose curve; further: actives are rising curves; nearly all actives have a fitted effect of over 50% in size
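Compounds were scored for reversing the slow growth caused by influenza A NS1 in S. cerevisiae, measured by optical density at 600 nm. Assay medium contained 2% galactose at pH 6.0; NS1-free yeast of the same strain were the positive control.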
Shiga toxin inh: A qHTS for Small Molecule Inhibitors of Shiga Toxin | inhibition, % at 38.7 µM | 290,000 tested, 9.2% active | AID 2315, 2010 | Vero cells, Shiga toxin protein synthesis inhibition reporter; in the data active means inhibition mostly above about 28%, no sharp cut-off; inactive means mostly below about 43%
Pf growth 48h: Primary qHTS for delayed death inhibitors of the malarial parasite plastid, 48 hour incubation; P. falciparum luciferase growth in erythrocytes, 48 h; Potency, µM (highest dose often 28.7 µM), actives largely listed as inhibitors; 310,000 tested, 5.9% active
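In quantitative HTS format, infected erythrocytes bearing luciferase-reporter parasites were treated for a single generation at 37 C. Luminescence after adding detection reagent served as the growth measure.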
Pf growth 96h: Primary qHTS for delayed death inhibitors of the malarial parasite plastid, 96 hour incubation | AID 504834, 2011 | Potency, µM (series often up to 28.7 µM), most hits filed as inhibitors | P. falciparum luciferase reporter growth, 96 h | 320,000 tested, 6.9% active
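96 h incubation, 37 C, 5% CO2, of luciferase-reporter P. falciparum-infected RBCs (2% hematocrit, 0.05% parasitemia final) with test compounds; endpoint luminescence.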
Hits are given with their value; – = inactive; ? = inconclusive; · = no result shown; [ ] = remark or other dose. Unless noted, the call rests on the fitted dose curve; in most records, active means well fitted inhibition curve with a large enough effect; inconclusive means small, poorly fitted or top-dose-only effect, or another doubt; inactive means no such curve, though single readings can be large or run the other way.

SMILES	Cycloheximide cs	NS1 function inh	Shiga toxin inh	Pf growth 48h	Pf growth 96h
CCOC(=O)[C@H]1[C@H]2COc3cc(OC)ccc3[C@@H]2N2C(=O)c3cc(F)ccc3NC(=O)[C@@]12C	·	·	·	9.28µM	10.4µM
O=C(c1ccccc1)c1c[nH]cc1-c1ccccc1	–	–	–	–	–
COc1ccc(-c2cc(-c3ccc(OC)c(OC)c3)n[nH]2)c(O)c1	71	–	97	·	?
CCN1CCN(C(=O)Cc2coc3ccc4ccccc4c23)CC1	–	–	–	–	·
Cc1ccc(CONC(=O)c2ccccc2)cc1	40	–	67	–	–
COc1ccc(NC(=O)C(CC(C)C)NC(=O)C2CCC(C)CC2)c(OC)c1 (centres undefined)	–	·	–	?	–
CCn1cc(C(=O)NCc2ccco2)c(=O)c2cc(S(=O)(=O)N3CCc4ccccc4C3)ccc21	–	–	–	9.3µM	5.2µM
Cn1c(Cn2nnc3ccccc32)nnc1SCC(=O)N1c2ccccc2CCc2ccccc21	–	–	–	?	–[5.75 µM]
CCCCN(C(=S)SC)C1CCS(=O)(=O)C1 (centres undefined)	–	–	–	–	–
CCCOC(=O)c1ccc(NC(=O)CCC(=O)OCC)cc1	28.8	–	78.5	–	?
COc1ccc(-c2cc3nc(C)cc(N)n3n2)cc1	15	–	–	–	–
COc1ccc(CCNC(=O)c2n[nH]c3ccccc23)cc1	46.6	·	44.8	–	–
Cc1cc(C=C(C#N)C#N)c(C)n1-c1ccccc1	22	–	108	–	–
CC1CC(C)CN(CCCNC(=O)c2cc3c(s2)-c2ccccc2OC3)C1 (centres undefined)	–	–	–	2.94µM	–
O=C(Nc1cccc(C(F)(F)F)c1)C(=O)N1CCCCC1	11	–	–	–	?
COc1ccc(CC(=O)Nc2ccccc2N2CCCC2)cc1	–	–	–	?	?
CC(C)(C)c1ccc(CSc2nnc(-c3ccccn3)n2Cc2ccco2)cc1	–	–	–	7.4µM	·
COc1ccc(N(CC(=O)Nc2cccc(C)c2C)S(=O)(=O)c2c(C)n[nH]c2C)cc1	–	–	–	?	–
CC(C)(C)c1ccc(CN2N=C(/C=C/c3ccccc3)CCC2=O)cc1	–	·	–	?	–
CCN(Cc1ccccc1)C(=O)Cn1cnc2c1c(=O)n(C)c(=O)n2C	–	–	–	–	–
O=C(CCNS(=O)(=O)c1ccccc1)OCc1nnc(-c2ccccc2)o1	·	·	·	–	–
Cc1ccc(N(C)S(=O)(=O)c2cccc(C(=O)Nc3nc4ccccc4[nH]3)c2)cc1	36	?	39	12µM	?
O=C(c1cc([N+](=O)[O-])cc([N+](=O)[O-])c1)N1CCN(Cc2ccc3c(c2)OCO3)CC1	–	·	–	?	?
COc1ccc(S(=O)(=O)O/N=C2\CCSc3ccc(C)cc32)cc1	–	–	–	2.9µM	?
Cc1occc1C(=O)Nc1ccc2ccccc2c1	42.6	–	113.0	–	?
SMILES	Cycloheximide cs	NS1 function inh	Shiga toxin inh	Pf growth 48h	Pf growth 96h
CCOC(=O)c1c(NC(=O)CC)sc(C(=O)N2CCCCC2)c1C	–	–	–	·	13µM
O=C(N/C(=C/c1ccc(F)cc1)C(=O)N1CCCCC1)c1ccco1	–	–	–	–	–
Nc1nonc1-c1noc(CCCCCN2C(=O)c3ccccc3C2=O)n1	74.9	–	148.0	–	13.1µM
CCOc1ccc2cc(C(=O)NCc3ccccc3)c(=N)oc2c1	–	–	–	–	–
CCCC1Cc2c(sc(N)c2C#N)CO1 (centres undefined)	–	–	–	–	–
COc1ccc(/C=C/c2c(-c3ccc(OC)cc3)oc3ccc(-c4ccc(OC)cc4)cc23)cc1	–	–	–	–	?
CCOC(=O)c1cc(C)n(-c2ccc(Cl)cc2)c1C	–	–	–	?	?
CCN(CC)c1ccc(NC(=O)CN(C)Cc2cccs2)cc1	–	–	–	?	–
CC(=O)c1sc(NC(=O)c2ccc3c(c2)OCO3)nc1C	43	–	82	–	?
O=C(NCCc1ccccc1)c1oc2ccccc2c1COc1ccccc1	26	–	39	?	13µM
Cn1c(=O)c2c(nc(Sc3ncnn3CC(=O)N3CCOCC3)n2C)n(C)c1=O	–	–	–	–	–
O=C(CSc1nnc(NC2CCCCC2)s1)Nc1ccc2c(c1)C(=O)c1ccccc1C2=O	42	–	66	–	–
c1ccc2nc(N3CCOCC3)cnc2c1	17	–	–	·	?
Cc1ccc(C(=O)O/N=C2\CCCc3ccccc32)cc1	18	–	62	–	–
Cc1c(-c2ccc(OCc3ccccc3)cc2)nc2ccccc2c1C(=O)O	–	–	–	–	?
COc1ccccc1S(=O)(=O)Cc1ccc(C(=O)N2CCN(c3cccc(Cl)c3)CC2)o1	–	–	–	12µM	–
CC(C)(C)Cc1nnc(NC(=O)CSc2ccccc2)s1	12.5	–	–	–	?
Cc1ccc(/C(COc2ccccc2O)=N\O)cc1	–	–	–	–	–
Cc1c(NC(=O)c2ccc(-c3cccc([N+](=O)[O-])c3)o2)c(=O)n(-c2ccccc2)n1C	–	–	–	–	?
Cc1cnc(NC(=O)C2COc3ccccc3O2)s1 (centres undefined)	–	–	–	–	–
Cc1cc(NC(=O)Cn2c(=O)oc3ccccc32)no1	·	·	·	–	–
Cc1cccc(-c2cc(C(=O)Nc3ccc4c(c3)OCCO4)c3ccccc3n2)c1	32	–	96	?	12µM
CCOC(=O)N1CCC2(CC1)CC(=O)c1c(ccc3oc(C(=O)O)c(C)c13)O2	–	–	–	–	·
CC(C)(C)OC(=O)NS(=O)(=O)NCc1ccco1	–	·	–	·	·
O=C(NCc1ccc2c(c1)OCO2)c1cccc(Cl)c1	–	–	–	–	·
Cc1cc(C(=O)Nc2cccc3ccccc23)n(-c2ccccc2)n1	–	·	–	–	3.3µM
